Compound activity: PubChem, National Center for Advancing Translational Sciences (NCATS)
Pf growth 48h – Primary qHTS for delayed death inhibitors of the malarial parasite plastid, 48 hour incubation | 310,000 compounds, 5.9% hits | Potency, µM (highest dose often 28.7 µM), for the others: at the highest dose activity change, negative = inhibition, most hits filed as inhibitors | P. falciparum luciferase growth in erythrocytes, 48 h; also: potency is read from the fitted curve at half-maximal effect; % is scaled to controls: 0 for no effect and ±100 for the full control effect
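Cell-based growth assay: transgenic P. falciparum expressing firefly luciferase, cultured in red cells within RPMI 1640 containing 0.5% w/v Albumax, 24 mM bicarbonate and gentamycin. A drop in luciferase activity indicates inhibition.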
CHX counter – Cycloheximide Counterscreen for Small Molecule Inhibitors of Shiga Toxin | cell reporter, cycloheximide protein synthesis inhibition counterscreen | max response, % | 300,000 compounds, 12% hits; in the data active = max response mostly above about 13%, no sharp cut-off; inactive = mostly below about 14%; also: read at 38.3 µM for the half of the compounds with a filed dose; 0% is about no effect
Shiga toxin inh – A qHTS for Small Molecule Inhibitors of Shiga Toxin; Vero cells, Shiga toxin protein synthesis inhibition reporter; inhibition, % at 38.7 µM; 290,000 compounds, 9.2% hits; in the data active = inhibition mostly above about 28%, no sharp cut-off; inactive = mostly below about 43%; also: 0% is about no effect
Pf growth 96h – Primary qHTS for delayed death inhibitors of the malarial parasite plastid, 96 hour incubation | 320,000 compounds, 6.9% hits | Potency, µM (highest dose often 28.7 µM), for inactives: at the highest dose activity change, negative = inhibition, usual class: inhibitors | P. falciparum luciferase reporter growth, 96 h; also: potency is read from the fitted curve at half-maximal effect; % is scaled to controls: 0 for no effect and ±100 for the full control effect
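Delayed-death screen, second-generation endpoint: infected erythrocytes, 2% hematocrit, 0.05% parasitemia final; 96 hours at 37 C, 5% CO2; luciferase detection reagent; luminescence decrease equals reduced growth.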
Starred values were filed as active, the others as inactive; i = inactive; ? = inconclusive; . = not tested or not shown; [ ] = another dose, or the depositor's remark. An excerpt weighted towards active compounds, which were near 21% of everything screened. Unless noted, calls follow the shape of the dose curve; as a rule, active = well fitted inhibition curve with a large enough effect; inconclusive = small, poorly fitted or top-dose-only effect, or another doubt; inactive = no such curve, though single readings can be large or run the other way.

SMILES	Pf growth 48h	CHX counter	Shiga toxin inh	Pf growth 96h
Cc1onc(-c2ccccc2)c1C(=O)OCC(=O)N1CCN(c2ccccc2)CC1	-12.1%	.	.	1.4%
O=S(=O)(CCN1CCN(c2ccccc2O)CC1)c1cc(Cl)ccc1Cl	-15.7%	.	.	81.5%
O=C(Nc1nc2ccccc2[nH]1)c1ccccc1[N+](=O)[O-]	145.3%	35.5*	51.1*	64.6%
CCOC(=O)/C(=C\c1ccccc1)NC(=O)c1ccccc1	-12.4%	19.5*	40.6	14.6%
O=C(c1ccco1)N1CCN(C(=O)C2CCCO2)CC1 (stereo not drawn)	-13.0%	4.4	13.4	39.2%
CCOC(=O)c1[nH]cnc1C(=O)Nc1ccc(Cl)cc1	-9.7%	-1.6	-6.4	?
CN(C)CCCN(C(=O)c1ccc2c(c1)CCCC2)c1nc2c(F)cccc2s1	9.28µM*	16.7*	23.9*	?
O=C(CNS(=O)(=O)c1c(F)cc(F)cc1Br)OCC(=O)N1CCCC1=O	4.4%	.	.	28.6%
CCCN1CC(=O)N2C(c3cccc(OC)c3OC)c3[nH]c4ccccc4c3C[C@H]2C1=O (stereo partly drawn)	9.28µM*	-2.4	-11.0	4.15µM*
Cn1c(=O)n(C)c2cc(NC(=O)c3ccccc3[N+](=O)[O-])c(Br)cc21	?	0.8	18.2	?
COc1cccc(-c2cc(C(=O)Nc3ccncc3)c3ccccc3n2)c1	0.738µM*	-4.8	-9.7	?
CCCCN(C)CCNC(=O)CN1C(=O)CSc2ccc(S(=O)(=O)N3CCOCC3)cc21	5.8%	-2.4	-7.2	2.3%
Nn1c(SCC(=O)Nc2ccc3c(c2)OCO3)nnc1-c1ccccc1	.	21.5*	27.4	39.8%
CC(C)(C)c1cc(C(=O)N/N=C/c2ccncc2)n[nH]1	-0.2%	-1.8	-19.3	-15.0%
CSCC[C@H](N)C(=O)NCC1CCC(C(=O)Nc2ccc3c(c2)OCO3)CC1 (stereo partly drawn)	-0.5%	-1.8	-4.1	?
O=C(CN1CCN(S(=O)(=O)c2ccc(F)cc2)CC1)Nc1cc(C(F)(F)F)ccc1Cl	?	-2.0	38.2	?
C=CCN(Cc1nc(-c2ccccc2)no1)C(=O)c1ccco1	-3.1%	9.3	11.0	10.7%
CCCc1nc(SCc2cccnc2)c2c(=O)n(C)c(=O)n(C)c2n1	13.1µM*	2.6	-8.4	?
CCN(C(=O)COC(=O)c1ccc(S(=O)(=O)N2CCCc3ccccc32)cc1)C1CCS(=O)(=O)C1 (stereo not drawn)	-20.4%	2.7	14.6	-39.9%[5.75 µM]
COc1cc(OC)cc(-c2nc(-c3cccs3)no2)c1	289.9%	43.6*	76.0	2.6%
Cc1cc(C)nc(SCc2ccc(C(=O)N/N=C/c3cccc(O)c3O)cc2)n1	10.4µM*	17.2*	-60.1	4.65µM*
COc1ccc2sc(N(CCCN(C)C)C(=O)c3ccc(S(=O)(=O)N4CCCc5ccccc54)cc3)nc2c1	7.38µM*	.	.	8.28µM*
COc1ccc(/C=C/C(=O)OCCC(C)C)cc1	23.9%	33.7*	104.9*	13.5µM*
CCOc1ccc(S(=O)(=O)NCCC(=O)NCc2ccc(OC)c(OC)c2)cc1	-5.5%	.	.	-13.5%
O=[N+]([O-])c1ccc2nc(-c3ccccc3[N+](=O)[O-])[nH]c2c1	53.5%	26.3*	37.4	?
SMILES	Pf growth 48h	CHX counter	Shiga toxin inh	Pf growth 96h
COc1cc(OC)c(/C=N/N2CCN(c3ccccc3OC)CC2)c(OC)c1	-16.2%	23.9*	65.1*	?
CCN(C(=O)[C@@H]1CCCN1C(=O)c1cccs1)c1nc2cc(Cl)ccc2s1	11.5%	18.2*	8.8	1.1%
CC(OC(=O)c1ccc(Cl)cc1)C(=O)NCC1CCCCC1 (stereo not drawn)	-5.1%	.	.	21.2%
Cc1cc(C(=O)N/N=C2\CCCC(=O)C2)c(C)n1-c1ccccc1	24.8%	16.7*	30.3*	45.5%
Cc1cccc(NC(=O)COC(=O)c2ccccc2SCC(=O)N2CCCC2)c1	25.1%	11.0	29.1	30.4%
COc1ccc(NC(=O)CCC(=O)c2cc(C)sc2C)cc1	9.3%	.	.	47.3%
CCOC(=O)C1=C(Nc2ccc(Cl)cc2)OCC1=O	11.7µM*	-0.3	-2.2	2.62µM*
COc1cccc(NC(=O)CN(C)C(=O)c2cccnc2Nc2cccc(C(F)(F)F)c2)c1	9.28µM*	.	.	?
O=C(COc1ccccc1F)Nc1ccc(S(=O)(=O)Nc2nccs2)cc1	3.1%	-7.6	-6.7	-9.3%
O=C(CN1C(=O)CSC1=O)Nc1ccc(N2CCOCC2)cc1	18.5%	-1.9	-3.2	.
CCc1ccccc1N(C(=O)c1snc(C(N)=O)c1N)C(C(=O)NCC1CCCO1)c1ccc(N(C)C)cc1 (stereo not drawn)	?	-10.4	-3.9	159.5%
COC(=O)c1ccc(S(N)(=O)=O)o1	-12.9%	-3.1	-18.1	-7.0%
O=C(N/N=C/c1ccoc1)c1ccccc1F	57.7%	74.6*	89.8*	?
O=C(c1ccc(S(=O)(=O)N2CCCCC2)cc1)N1CCN(Cc2ccc3c(c2)OCO3)CC1	?	-4.3	23.3	?
CCOC(=O)N1CCN(C(=O)CNCc2cccs2)CC1	27.1%	11.8	14.0	20.7%
Cc1cc(SCc2cc(=O)[nH]c3ccccc23)nc2ccccc12	1.47µM*	-1.3	-4.2	?
O=C(c1cnn2ccccc12)N1CCN(C2CCCCC2)CC1	.	9.0	1.8	-50.1%
O=C(/C=C(\O)c1ccccc1)C(=O)NNC(=O)c1ccccc1[N+](=O)[O-]	67.5%	16.7*	71.4*	50.8%
CC(C)c1ccc2c(c1)[C@H]1OCC[C@H]1[C@@H](c1cccs1)N2	33.9%	69.8*	58.9*	1.2%
CCOC(=O)c1ccc(N2N=C(C)/C(=C/C=C/c3ccco3)C2=O)cc1	-13.0%	0.3	8.5	13.1µM*
O=[N+]([O-])c1ccc(N2CCN(S(=O)(=O)c3ccc(Cl)cc3)CC2)cc1NCc1cccnc1	7.38µM*	1.1	-14.4	?
O=C(O)c1ccc(S(=O)(=O)N2CCSCC2)cc1	0.9%	-2.7	11.3	?
COc1cc2c(cc1OC)C(c1cccc([N+](=O)[O-])c1)N(C(=O)c1ccccc1C(=O)O)CC2 (stereo not drawn)	?	-0.6	-14.2	18.8%
CN(C)c1ccc(C(=O)NCc2ccc3c(c2)OCO3)cc1	51.0%	7.8	8.4	-5.0%
COc1cccc(-c2nc(CS(=O)(=O)c3ccccc3)no2)c1	135.7%	50.8*	91.1*	?
SMILES	Pf growth 48h	CHX counter	Shiga toxin inh	Pf growth 96h
O=C(O)c1ccccc1NC(=O)c1cc2ccccc2oc1=O	16.8%	-2.5	-3.2	?
COc1ccc2c3c([nH]c2c1)C(C)NCC3 (stereo not drawn)	?	1.4	-12.7	?
CCOC(=O)c1c(NC(=S)NC)sc2c1CC(C)(C)SC2	4.15µM*	-4.5	-9.0	-101.6%
CC(=O)N1CCOc2ccc(S(=O)(=O)N3CCC(C(=O)Nc4ccc(C)c(C)c4)CC3)cc21	-8.1%	-6.1	-11.6	?
CCOC(=O)N1CCN(C(=O)CSC2=NS(=O)(=O)c3ccccc3N2)CC1	2.6%	.	.	-0.5%
O=C(O)c1cccc(N/N=C/c2cccnc2)c1	i	39.6*	62.5*	-82.5%
CCN(c1ccccc1)S(=O)(=O)c1ccc(C(=O)Nc2cccc(C)n2)cc1	9.28µM*	.	.	?
